Records with an inconclusive call do not appear. Where a call stands in place of a potency, no number is given. The source made the active and inactive calls. The call rests on the fitted dose curve; in most records, active means well fitted cell-killing curve with a large enough effect in the repeat runs; inconclusive means weak or mixed curves, or effect the other way; inactive means no such curve, though single readings can be large or run the other way.
assay: qHTS assay to identify small molecule agonists of the farnesoid-X-receptor (FXR) signaling pathway - cell viability counter screen (AID 743218); conditions: FXR-bla HEK293T viability, CellTiter-Glo luminescence, 16 h; series mostly up to 62.6 µM; viability change, negative = cytotoxic: at the top concentration; further: nearly all actives have a fitted effect of over 45% in size
Description: U.S. Tox21 Program National Center for Advancing Translational Sciences [NCATS] NIH Chemical Genomics Center [NCGC] U.S. Environmental Protection Agency [EPA] National Institutes of Environmental Health Sciences [NIEHS] National Toxicology Program [NTP] U.S. Food and Drug Administration [FDA] Tox21 Assay Overview: The farnesoid-X-receptor (FXR), a nuclear hormone receptor, is highly expressed in liver, intestine, kidney and adrenal cortex. Natural ligands of FXR are the bile acids (Cholic acid, Chenodeoxy cholic acid etc). FXR is an important regulator of diverse metabolic pathways, including the bile acid homeostasis, lipid and glucose metabolisms. FXR regulates the expression of target genes by binding either as a monomer or as a heterodimer with the retinoid X receptor (RXR). Numerous studies have reported that FXR exerts protective function during cholestasis, diabetes, liver regeneration, and cancer. To identify compounds that activate FXR signaling, GeneBLAzer FXR-UAS-bla HEK 293T cell line (Invitrogen, Carlsbad, CA) containing a beta-lactamase reporter gene under the control of a UAS response element was used to screen the Tox21 10K compound library. The cytotoxicity of the Tox21 compound library against the FXR-bla cell line was tested in parallel by measuring the cell viability using CellTiter-Glo assay in the same wells.
Tox21 Assay Protocol Summary: FXR-bla cells were dispensed at 5000 cells/5uL/well in 1536-well black wall/clear bottom plates using a Multidrop Combi (Thermo Fisher Scientific, Waltham, MA) dispenser. After the assay plates were incubated at 37 C and 5% CO2 for 5 h, 23 nL of compounds dissolved in DMSO, positive controls or DMSO only was transferred to the assay plate by a Pintool station (Kalypsys, San Diego, CA). The assay plates were incubated at 37C for 16 h. After 1 uL of LiveBLAzerTM B/G FRET substrate was added using a Bioraptr Flying Reagent Dispenser (FRD) workstation (Beckman Coulter, Indianapolis, IN), the plates were incubated at room temperature for 2 h, and fluorescence intensity was measured by an Envision plate reader (PerkinElmer, Shelton, CT). For cell viability readout that measures cytotoxicity, 4uL/well of CellTiter-Glo reagent was added into the assay plates using a Bioraptr FRD. After 30 min incubation at room temperature, the luminescence intensity in the plates was measured using a ViewLux plate reader (PerkinElmer).

Row | SMILES | viability change, negative = cytotoxic | Potency
1 | CCCCC(CC)COC(=O)CCCCC(=O)OCC(CC)CCCC (stereo not given) | 0.0015% (inactive) | 
2 | ON=C1CCCCC1 | -37.4% (inactive) | 
3 | CCCCCCCCCCCCCCO |  | inactive
4 | CCCCCCCCCCCCCCCO |  | inactive
5 | COc1ccc(Nc2ccccc2)c(C)c1 |  | inactive
6 | O=S1(=O)CC=CC1 |  | inactive
7 | C=C(C)C(=O)Nc1ccc(Cl)c(Cl)c1 |  | inactive
8 | Cc1cccnc1 |  | inactive
9 | Nc1ccccc1[N+](=O)[O-] | 2.12% (inactive) | 
10 | OCc1cccnc1 |  | inactive
11 | c1ccc(OCCOc2ccccc2)cc1 |  | inactive
12 | CCCCC(CC)CO (stereo not given) |  | inactive
13 | CCN(CC)c1ccc(C(=O)c2ccccc2C(=O)O)c(O)c1 | -6.66% [at 81.1 µM] (inactive) | 
14 | O=P(OC(CCl)CCl)(OC(CCl)CCl)OC(CCl)CCl | -0.256% (inactive) | 
15 | C[Si](O[Si](C)(C)C)O[Si](C)(C)C |  | inactive
16 | CC(C)c1ccc(S(=O)(=O)O)cc1 |  | inactive
17 | CCCCCC/C(C=O)=C\c1ccccc1 | 4.35% (inactive) | 
18 | CCCCCC1=CCCC1=O |  | inactive
19 | CCC(O)OC(O)CC (stereo not given) |  | inactive
20 | O=C(OCCOCCOC(=O)c1ccccc1)c1ccccc1 |  | inactive

Row | SMILES | viability change, negative = cytotoxic | Potency
21 | Cc1cccc(O)c1 |  | inactive
22 | C=CCOC(=O)c1ccccc1C(=O)OCC=C |  | inactive
23 | CC(C)(N)CO |  | inactive
24 | COc1cc(Cc2cnc(N)nc2N)cc(OC)c1OC |  | inactive
25 | O=C(O)c1cc(=O)c2c(OCC(O)COc3cccc4oc(C(=O)O)cc(=O)c34)cccc2o1 |  | inactive
26 | CN(C)CCCN | -20.9% (inactive) | 
27 | O=C=NCCCCCCN=C=O |  | inactive
28 | CN(C)CCC(c1ccc(Cl)cc1)c1ccccn1 (stereo not given) | -16.2% (inactive) | 
29 | CC1=C(C)S(=O)(=O)CCS1(=O)=O |  | inactive
30 | O=C(O)CCCCCCCCCCC(=O)O |  | inactive
31 | c1ccc2scnc2c1 |  | inactive
32 | Cc1ccc(N(C)C)cc1 |  | inactive
33 | O=C(Oc1ccccc1)c1ccccc1 |  | inactive
34 | O=C1CCC(N2C(=O)c3ccccc3C2=O)C(=O)N1 (stereo not given) | -1.79% (inactive) | 
35 | O=C(O)c1cc(C(=O)O)cc(S(=O)(=O)O)c1 |  | inactive
36 | CCCCOC(=O)COc1ccc(Cl)cc1Cl |  | inactive
37 | C=C(C)C(=O)OCCOCCOCCOC(=O)C(=C)C | -0.858% (inactive) | 
38 | CC1=CC(=O)NS(=O)(=O)O1 |  | inactive
39 | CSCCC=O |  | inactive
40 | C#CCN(C)Cc1ccccc1 | -10.4% (inactive) | 

Reference: PubChem BioAssay (Tox21)
